D3 ag – qHTS of D3 Dopamine Receptor Agonist: qHTS. actives 0.58% (n = 410,000). D(3) dopamine receptor (Homo sapiens), P35462. D3R DiscoveRx beta-arrestin cells, luminescence, 90 min. max activation, %. AID 652048, 2013; in the data active means max activation above about 30%; further: 0% is about no effect
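Agonist-mode cell screen: cells plated at 1500/well and incubated overnight at 37 °C, then exposed to library compounds for 90 min at 37 °C. Detection reagent was added for 30–60 min at room temperature, and luminescence was read.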
D3 antag – qHTS of D3 Dopamine Receptor Antagonist: qHTS. D(3) dopamine receptor (Homo sapiens), P35462. D3R cells, DiscoveRx beta-arrestin luminescence, antagonist mode; hits give low values. max response, negative = inhibition, %. actives 2.5% (n = 360,000). AID 652054, 2013; in the data active means max response below about -50%; inconclusive means no clear call, values can overlap the other calls; further: on the % scale 0 is the no-effect control and ±100 the full control effect
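Cells plated overnight at 1500 cells/well, then exposed to library compounds with dopamine controls for 90 minutes at 37 degrees C. DiscoveRx reagent added for 30–60 minutes at room temperature; luminescence read, quantitative HTS format.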
MBNL1 CUG block – qHTS Assay for Inhibitors of MBNL1-poly(CUG) RNA binding | Potency, µM (top dose mostly 57.5 µM), for inactives: at the top dose activity change, negative = inhibition, most hits filed as inhibitors | AID 2675, 2010 | actives 0.036% (n = 280,000) | TR-FRET MBNL1-His/biotin-(CUG)12 binding, 665/545 ratio; active means well fitted inhibition curve with a large enough effect in the signal ratio, with a control signal flat, not every such curve was filed as active; inconclusive means small, poorly fitted or top-dose-only effect, or effect the other way, or a change in a side signal; inactive means no such curve, though single readings can be large or run the other way; the % refers to the signal ratio; further: potency means the concentration at half of the fitted maximal effect; on the % scale 0 is the no-effect control and ±100 the full control effect
Target sequence (Q9NR56 whole entry, looked up): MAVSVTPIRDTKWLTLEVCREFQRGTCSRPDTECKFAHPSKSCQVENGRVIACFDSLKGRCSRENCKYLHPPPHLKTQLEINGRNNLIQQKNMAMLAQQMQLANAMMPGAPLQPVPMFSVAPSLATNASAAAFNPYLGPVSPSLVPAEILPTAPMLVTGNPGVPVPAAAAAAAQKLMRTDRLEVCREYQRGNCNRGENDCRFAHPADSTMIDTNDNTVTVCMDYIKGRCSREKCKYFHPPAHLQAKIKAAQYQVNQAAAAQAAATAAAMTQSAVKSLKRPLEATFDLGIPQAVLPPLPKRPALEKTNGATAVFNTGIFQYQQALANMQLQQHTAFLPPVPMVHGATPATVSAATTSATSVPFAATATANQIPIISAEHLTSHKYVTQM
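Compound titration spanned 92 nM–58 uM against the MBNL1-His/biotin-(CUG)12 complex. After 60 min at room temperature with 5 nM streptavidin-XL665 and 0.055 ng/ul terbium anti-His, ratiometric 665/545 nm emission (Ex 340 nm) normalized to controls.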
a7 integrin act – qHTS for Activators of Integrin-Mediated Alleviation for Muscular Dystrophy; alpha7betagal myoblasts, beta-gal FDG fluorescence, 48 h; Potency, µM (doses to about 38.3 µM), without a hit: at the highest dose activation, usual class: activators; actives 0.064% (n = 350,000); AID 624291, 2012;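 further: potency means the concentration at half of the fitted maximal effect; 100% = response of the positive control SU9516; nearly all actives have a fitted effect of over 60% in size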
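Alpha7betagal+/- myoblasts (passage 13) were plated 16-24 hr, then exposed to compounds (1:260 dilution of DMSO stock) for 48 hours at 37C. After MPER lysis, β-galactosidase reporter activity was read as FDG fluorescence (ex 480/em 540) after 30 minutes.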
CBFb-RUNX1 inh – qHTS Assay for Compounds Blocking the Interaction Between CBF-beta and RUNX1 for the Treatment of Acute Myeloid Leukemia. AlphaScreen CBFb-His/RUNX1-biotin binding, biochemical. Potency, µM (doses to about 59.8 µM), for inactives: at the top dose activity, negative = inhibition, most hits filed as inhibitors. 230,000 tested, under 10 active. AID 1477, 2009; further: % of control where 0% means no effect
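Compounds were screened at multiple concentrations against a preformed CBF-beta(His)/RUNX1(biotin) complex (30 nM of each) for 15 min at room temperature, followed by 90 min with nickel and streptavidin beads and AlphaScreen reading.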
PTHR1 agonist – qHTS for PTHR1 Agonists: Primary Screen; HEK293 GP2 PTHR1 cells, GloSensor cAMP luminescence, 1 h; Potency, µM (titrated, usually from 115 µM), for inactives: at the top dose activation, most hits filed as activators; actives 0.075% (n = 410,000); further: potency means the concentration at half of the fitted maximal effect; nearly all actives have a fitted effect of over 55% in size
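HEK-293-derived GP2 cells expressing PTHR1 and a GloSensor cAMP reporter, 3,000/well, plated overnight, given luciferin plus IBMX (each 0.5 mM as added) for 1 h at 37 °C, then compound for 1 h at 37 °C. Luminescence was read after 15 min at room temperature.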
The depositor's hits bear a star; i = inactive; ? = inconclusive; . = no result given; ! = a repeat was not active; [ ] = dose if it differs, or a comment. Compounds with a hit are over-represented: about 2.8% of the library has one in this group of screens. Unless noted, the call rests on the fitted dose curve; in most records, active means well fitted curve in the direction sought with a large enough effect; inconclusive means small, poorly fitted or top-dose-only effect, or another doubt; inactive means no such curve, though single readings can be large; an effect the other way counts as inactive or inconclusive.

SMILES	D3 ag	D3 antag	MBNL1 CUG block	a7 integrin act	CBFb-RUNX1 inh	PTHR1 agonist
COc1ccc(Cc2nnc(NCCO)[nH]c2=O)cc1	33.5*	5.8	-0.6%	?	.	-22.7%
Clc1ccc(OCCCN2CCCCC2)c(Br)c1	-10.1	-68.3*	-11.6%	-51.7%	-8.8%	i
COC(=O)c1ccc(C(NC(=O)c2ccco2)[C@]2(C)C[C@H]2C2CCCCC2)cc1 (stereo partly drawn)	.	.	.	.	26.1%	.
Cc1ccc2c(c1)C(C)CC(C)(C)N2C(=O)NC1CCCCC1 (stereo not drawn)	8.5	-54.3*	6.5%	-16.5%	-5.0%	i
C[C@H](NC(=O)N1CCn2c1nc1ccccc12)C(=O)N1CCCCC1	1.0	-2.8	-11.3%	5.3%	.	-1.1%
CCCCOc1ccc(OCCCN2CCOCC2)cc1	87.3*!	4.9	6.5%	.	9.8%	-15.4%
CCc1nc2ccc(C(=O)N3CCN(C(=O)c4ccco4)CC3)cn2c1N(C)Cc1cccs1	1.9	72.0	.	.	.	i
CCOc1ccc(CNC(=O)Cn2cc3c(n2)-c2c(oc(C(=O)N4CCOCC4)c2C)CC3)cc1	14.2	.	.	.	.	-37.4%
COc1ccc(CNC(=O)c2cc(-c3ccccc3OC)on2)cc1	-29.1	-62.7*	2.1%	-10.3%[7.66 µM]	10.2%	i
Cn1nccc1C(=O)NC1CCN(Cc2ccccc2)CC1	-23.2	-79.7*	-6.3%	5.3%	.	-16.3%
O=C(Nc1ccccc1F)c1nc(S(=O)(=O)Cc2ccccc2F)ncc1Cl	0.0	.	.	.	.	-48.6%
CCOc1ccc(N=C2NC(=O)S/C2=C\c2ccc(Cl)cc2)cc1	-1.2	-1.8	3.7%	19.5%	2.8%	i
COc1ccc(/C=C2\CN(Cc3ccccc3)C/C(=C\c3ccc(OC)c(O)c3)C2=O)cc1O	-15.9	-53.4*	-12.4%	-57.5%	.	-92.4%
O=c1c2c(-c3ccccc3)csc2ncn1/N=C/c1ccc(O)c([N+](=O)[O-])c1	-2.0	-6.1	19.9%	17.9%	-9.7%	i
Cc1ccc2c(c1)N(C(=O)NC1CCCCC1)C(C)(C)CC2C (stereo not drawn)	-3.9	3.1	-1.4%	2.1%	-0.9%	6.4%
Cc1cc(Cn2nc(C(=O)NCc3cccc(C(F)(F)F)c3)cc2-c2ccccc2)on1	-15.0	-59.9*	.	-2.7%	.	-9.2%
O=C(c1ccco1)N1CCN(C(=O)c2ccco2)CC1	-5.0	-28.0	.	.	.	-23.6%
O=S(=O)(Nc1c(S(=O)(=O)c2ccccc2)c2nc3ccccc3nc2n1C1CCCCC1)c1ccccc1	6.2	-69.6*	.	-5.4%	4.3%	-29.0%
O=C(NC1CCN(Cc2ccccc2)CC1)c1ccccc1	-19.3	-80.7*	-7.8%	7.1%	.	i
CCOC(=O)c1c(CC(C)C)csc1NC(=O)COC(=O)c1ccc(O)cc1	35.7*	24.7	.	-3.2%	.	i
O=C(Cc1ccc(F)cc1)NC1CC(=O)N(c2ccccc2)C1 (stereo not drawn)	7.6	.	.	.	.	-21.0%
Cc1ccccc1CN1CCN(CC2CC3C=CC2C3)CC1 (stereo not drawn)	-16.9	-65.8*	-0.1%	-3.1%	0.0%	-2.4%[57.5 µM]
COc1ccccc1NC(=O)Nc1nc(C(N)CC(C)C)cs1 (stereo not drawn)	-16.0	0.0	.	.	.	-3.2%
Cc1nc(NC2CCCCC2)c2nc(-c3ccccc3)n(CCN(C)C)c2n1	.	.	.	.	-12.5%	.

Screens deposited in PubChem BioAssay by National Center for Advancing Translational Sciences (NCATS).
